Measurements taken from PubChem BioAssay (Tox21).
Values joined by “and” are separate entries in the source; they are usually repeats but may differ in a detail not shown here. Equal entries are not always repeated. Inconclusive results are not listed. Where a call stands in place of a potency, no number is given. The source holds several records for some structures; these can differ, active in one and inactive in another. Active and inactive are the calls of the source. Unless noted, calls follow the shape of the dose curve; as a rule, active = well fitted curve in the direction sought with a large enough effect in the repeat runs; inconclusive = weak or mixed curves; inactive = no such curve, though single readings can be large; an effect the other way counts as inactive or inconclusive.

Assays:
[1] = qHTS assay for small molecule agonists of the p53 signaling pathway (AID 651631; calls by dose curve; also: nearly all actives have a fitted effect of over 15% in size)
In short: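 HCT-116 p53RE-bla reporter line, 16 h compound treatment at 37 °C, then fluorescence after 2 h with B/G FRET substrate.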

[2] = qHTS assay for small molecules that induce genotoxicity in human embryonic kidney cells expressing luciferase-tagged ATAD5 (AID 651632); also: nearly all actives have a fitted effect of over 15% in size
In short: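 HEK293T cells carrying a luciferase reporter tagged to ATAD5 were exposed to compound or DMSO vehicle for 16 hr at 37C, 5% CO2. Amplite was added, and after 30 min at room temperature luciferase activity was read as a marker of ATAD5 induction.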

[3] = qHTS assay for small molecule agonists of the p53 signaling pathway - cell viability (AID 651633; calls by dose curve;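 also: p53RE-bla HCT reporter cells with a stable beta-lactamase p53 reporter; series mostly up to about 83 µM; nearly all actives have a fitted effect of over 30% in size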)
In short: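 Viability counter-read: CellTiter-Glo luminescence (30 min, room temperature) in the same p53RE-bla plates. These plates had been exposed to compounds for 16 h at 37 C.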

[4] = qHTS assay for small molecule disruptors of the mitochondrial membrane potential - cell viability (AID 720634; calls by dose curve;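 also: human HepG2 liver cancer cells; series mostly up to about 83 µM; nearly all actives have a fitted effect of over 20% in size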)
In short: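 HepG2 cells seeded overnight at 37 C, then exposed to compound or DMSO for 1 hr at 37 C, 5% CO2. m-MPI dye added, then CellTiter-Glo for 30 min at room temperature; viability read as ATP luminescence.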

[5] = qHTS assay for small molecule disruptors of the mitochondrial membrane potential (AID 720635); also: potency is read from the fitted curve at half-maximal effect
In short: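 Mitochondrial membrane potential tracked with Mito-MPS dye, red aggregates (ex 540/em 590 nm) against green monomers (ex 490/em 535 nm). Compound treatment 1 hr at 37C, dye 30 min in HepG2.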

[6] = qHTS assay to test for compound auto fluorescence at 590 nm (red) in HepG2 cells (AID 720674)
In short: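 We screened compounds on adherent HepG2 cells, incubating them for an hour at 37 C in 5% CO2 before reading emission at 590 nm under 540 nm excitation; values reflect equivalence to Rose Bengal sodium fluorescence.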

[7] = qHTS assay to test for compound auto fluorescence at 535 nm (green) in HepG2 cells (AID 720675)
[8] = qHTS assay to test for compound auto fluorescence at 460 nm (blue) in HEK293 cells (AID 720678)
In short: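 Intrinsic compound fluorescence is recorded in live HEK293 cultures after overnight incubation at 37C, 5% CO2, using excitation 405 nm and emission 460 nm. Values are referenced to triamterene.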

[9] = qHTS assay to test for compound auto fluorescence at 590 nm (red) in HEK293 cells (AID 720679)
In short: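 Red autofluorescence, HEK293 cells: 2,000 cells/well; attach 4-5 hr 37C; add 23 nL cpd or DMSO; incubate o/n 37C 5% CO2; read Ex540/Em590; Rose Bengal sodium reference.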

[10] = qHTS assay to test for compound auto fluorescence at 535 nm (green) in HEK293 cells (AID 720680)
[11] = qHTS assay to test for compound auto fluorescence at 460 nm (blue) in HEK293 cell free culture (AID 720681)
In short: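 Blue fluorescence (Ex 405/Em 460 nm, triamterene-equivalent) was read immediately after pin transfer of compound or DMSO into medium (DMEM, 10% FBS) without cells.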

[12] = qHTS assay to test for compound auto fluorescence at 535 nm (green) in HEK293 cell free culture (AID 720682)
In short: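 Steps: dispense DMEM/10% FBS into empty wells; pin in compound or DMSO; measure fluorescence at 485/535 nm. Values are fluorescein equivalents.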

[13] = qHTS assay to test for compound auto fluorescence at 590 nm (red) in HepG2 cell free culture (AID 720684)
In short: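 Plate contents were MEM with 10% FBS plus test compound or DMSO, no cells. Fluorescence was recorded with 540 nm excitation and 590 nm emission.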

[14] = qHTS assay to test for compound auto fluorescence at 460 nm (blue) in HepG2 cell free culture (AID 720685)
In short: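 Compound (23 nL) or DMSO pinned into cell-free MEM with 10% FBS; blue fluorescence read at 405/460 nm excitation/emission, expressed as auto-fluorescence equivalency to triamterene.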

[15] = qHTS assay to test for compound auto fluorescence at 535 nm (green) in HepG2 cell free culture (AID 720686)
[16] = qHTS assay to test for compound auto fluorescence at 460 nm (blue) in HepG2 cells (AID 720687)
In short: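 Blue-channel autofluorescence (Ex/Em 405/460 nm, triamterene-equivalent) was measured after 1 hr compound exposure at 37 C, 5% CO2. Cells were HepG2, plated overnight at 37 C in MEM plus 10% FBS.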

[17] = qHTS assay for small molecules that induce genotoxicity in human embryonic kidney cells expressing luciferase-tagged ATAD5 - cell viability (AID 651634; calls by dose curve; also: nearly all actives have a fitted effect of over 25% in size)
In short: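 HEK293T cells expressing luciferase-tagged ATAD5 were exposed to compound or DMSO for 15.5 hr at 37C, 5% CO2. Viability was then read as live-cell protease activity by CellTiter-Fluor fluorescence after 30 min at 37C.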

[18] = qHTS assay to test for compound auto fluorescence at 590 nm (red) in HEK293 cell free culture (AID 720683)
In short: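 Red-channel autofluorescence of compounds in culture medium (DMEM, 10% FBS), no cells, measured at 540/590 nm. Rose Bengal sodium is the reference fluorophore for equivalence.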

[19] = target: Glucocorticoid receptor (Homo sapiens) (UniProt P04150); assay: qHTS assay to identify small molecule agonists of the glucocorticoid receptor (GR) signaling pathway (AID 720691; active = well fitted activation curve with a large enough effect in the signal ratio in the repeat runs, not every such curve was filed as active; the % refers to the signal ratio)
Glucocorticoid receptor (Homo sapiens), sequence (P04150 whole entry, looked up): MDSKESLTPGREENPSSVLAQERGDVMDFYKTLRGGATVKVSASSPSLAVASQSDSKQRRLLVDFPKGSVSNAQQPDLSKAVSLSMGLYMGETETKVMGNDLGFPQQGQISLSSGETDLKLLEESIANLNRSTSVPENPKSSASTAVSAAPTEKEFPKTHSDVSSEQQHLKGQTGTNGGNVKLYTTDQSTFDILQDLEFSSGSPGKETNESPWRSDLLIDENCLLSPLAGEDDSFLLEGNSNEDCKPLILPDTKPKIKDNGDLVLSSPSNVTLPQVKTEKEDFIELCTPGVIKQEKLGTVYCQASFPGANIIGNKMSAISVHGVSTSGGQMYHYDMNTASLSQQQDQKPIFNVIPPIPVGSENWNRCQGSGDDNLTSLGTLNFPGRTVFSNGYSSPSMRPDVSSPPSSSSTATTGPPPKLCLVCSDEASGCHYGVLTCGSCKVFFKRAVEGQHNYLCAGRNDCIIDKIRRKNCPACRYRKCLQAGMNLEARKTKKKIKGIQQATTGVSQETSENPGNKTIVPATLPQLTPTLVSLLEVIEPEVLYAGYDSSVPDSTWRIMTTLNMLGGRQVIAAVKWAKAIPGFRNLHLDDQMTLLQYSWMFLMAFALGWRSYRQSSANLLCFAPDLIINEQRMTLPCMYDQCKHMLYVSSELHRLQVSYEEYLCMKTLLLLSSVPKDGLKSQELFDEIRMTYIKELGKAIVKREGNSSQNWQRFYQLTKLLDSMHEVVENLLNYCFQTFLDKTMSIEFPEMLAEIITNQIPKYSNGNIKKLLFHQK
In short: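 GR-bla HeLa cells (beta-lactamase reporter under glucocorticoid response element) were plated 4 h at 37 C/5% CO2, given compounds in DMSO, and incubated 18 h at 37 C. LiveBLAzer B/G FRET substrate was added for 2 h at room temperature, then fluorescence intensity read.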

[20] = target: Glucocorticoid receptor (Homo sapiens) (UniProt P04150); assay: qHTS assay to identify small molecule antagonists of the glucocorticoid receptor (GR) signaling pathway (AID 720692; active = well fitted inhibition curve with a large enough effect in the signal ratio in the repeat runs, not every such curve was filed as active; the % refers to the signal ratio)
In short: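 GR-bla HeLa cells (beta-lactamase reporter under glucocorticoid response element) were pre-plated 4 h at 37 C, treated with compounds plus 5 nM dexamethasone (final) for 18 h, then read by LiveBLAzer B/G FRET fluorescence after 2 h.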

| Structure (SMILES) | Potency [1] | Potency [2] | Potency [3] | Potency [4] | Potency [5] | outcome [6] | outcome [7] | outcome [8] | outcome [9] | outcome [10] | outcome [11] | outcome [12] | outcome [13] | outcome [14] | outcome [15] | outcome [16] | Potency [17] | outcome [18] | outcome [19] | Potency [20] |
| --- | --- | --- | --- | --- | --- | --- | --- | --- | --- | --- | --- | --- | --- | --- | --- | --- | --- | --- | --- | --- |
| COP(=S)(OC)Oc1ccc(S(N)(=O)=O)cc1 | inactive | inactive | inactive | inactive | inactive | inactive | inactive | inactive | inactive | inactive | inactive | inactive | inactive | inactive | inactive | inactive | – | – | – | – |
| N#CCBr | inactive | inactive | inactive | inactive | – | inactive | inactive | inactive | inactive | – | inactive | inactive | inactive | inactive | inactive | – | inactive | inactive | inactive | inactive |
| N#CCCC#N | inactive | inactive | inactive | – | – | inactive | inactive | inactive | inactive | inactive | inactive | inactive | inactive | inactive | inactive | inactive | inactive | inactive | – | – |
| CC(C)CP(=S)(S)CC(C)C | inactive | inactive | inactive | inactive | – | inactive | inactive | inactive | inactive | – | inactive | inactive | inactive | inactive | inactive | inactive | inactive | inactive | inactive | inactive |
| CC1CCCCC1NC(=O)Nc1ccccc1 (stereo not given) | inactive | inactive | inactive | inactive | 21.7 µM (active) | inactive | inactive | inactive | inactive | inactive | inactive | inactive | inactive | inactive | inactive | inactive | – | inactive | inactive | inactive |
| CCC(=O)c1ccccc1 | inactive | inactive | inactive | inactive | – | inactive | inactive | inactive | inactive | inactive | – | inactive | inactive | inactive | inactive | inactive | inactive | – | – | – |
| O=S(=O)(O)C(F)(F)C(F)(F)C(F)(F)C(F)(F)C(F)(F)C(F)(F)F | inactive | inactive | inactive | inactive | – | inactive | inactive | inactive | inactive | inactive | inactive | – | inactive | inactive | inactive | – | inactive | inactive | inactive | inactive |
| CN(N=O)C(N)=O | inactive | inactive | inactive | inactive | – | inactive | inactive | inactive | inactive | – | inactive | inactive | inactive | – | inactive | inactive | inactive | inactive | inactive | inactive |
| CCS(=O)(=O)CCSP(=O)(OC)OC | inactive | inactive | inactive | inactive | – | – | inactive | inactive | inactive | – | inactive | inactive | inactive | inactive | inactive | – | inactive | inactive | inactive | inactive |
| COc1cc2c(cc1OC)[C@@]13CCN4CC5=CCO[C@H]6CC(=O)N2[C@H]1[C@H]6[C@H]5C[C@H]43 | inactive | inactive | inactive | inactive | – | inactive | inactive | inactive | inactive | – | inactive | inactive | inactive | inactive | inactive | inactive | inactive | – | – | – |
| N#CC(Cl)(Cl)Cl | inactive | inactive | inactive | inactive | – | inactive | inactive | inactive | inactive | – | inactive | inactive | inactive | inactive | inactive | inactive | inactive | inactive | inactive | – |
| CN1CCC(O)(c2ccc(F)cc2)C(C(=O)c2ccc(F)cc2)C1 (stereo not given) | inactive | inactive | inactive | inactive | – | inactive | inactive | inactive | inactive | – | – | inactive | – | inactive | inactive | inactive | inactive | – | inactive | – |
| COc1ccc(C(=O)N2CCCC2=O)cc1 | inactive | inactive | inactive | – | – | inactive | inactive | inactive | inactive | inactive | inactive | inactive | inactive | inactive | inactive | inactive | inactive | inactive | inactive | inactive |
| CNC(=O)Oc1ccccc1C1OCCO1 | inactive | inactive | inactive | inactive | – | inactive | inactive | inactive | inactive | inactive | inactive | – | – | inactive | inactive | inactive | inactive | – | inactive | inactive |
| CC(C)[N+](=O)[O-] | inactive | inactive | inactive | – | – | inactive | inactive | inactive | inactive | inactive | inactive | inactive | inactive | inactive | inactive | inactive | inactive | inactive | inactive | inactive |
| CCC1(c2ccccc2)C(=O)N=C(O)NC1=O (stereo not given) | inactive | inactive | inactive | inactive | inactive | inactive | inactive | inactive | inactive | inactive | inactive | inactive | inactive | inactive | inactive | inactive | – | inactive | – | – |
| CCOC(=O)/C=C(C)/C=C/C[C@@H](C)CCCC(C)C | inactive | inactive | inactive | inactive | inactive and 54.5 µM (active) | inactive | inactive | inactive | inactive | inactive | inactive | inactive | inactive | inactive | inactive | inactive | – | inactive | inactive | inactive |
